Screening results as filed in PubChem BioAssay.
This is one part of a sample in which hits are shown more often than they occur.
Shiga toxin inh – A qHTS for Small Molecule Inhibitors of Shiga Toxin; Vero cells, Shiga toxin protein synthesis inhibition reporter; inhibition, % at 38.7 µM; 290,000 tested, 9.2% active; in the data active means inhibition mostly above about 28%, no sharp cut-off; inactive means mostly below about 43%; further: 0% is about no effect
TbPYK inhibitor – qHTS of Trypanosoma Brucei Inhibitors; AID 624173, 2012; 410,000 tested, 0.12% active; TbPYK enzyme, Kinase-Glo Plus ATP luminescence, 45 min; pyruvate kinase (Trypanosoma brucei), Q57TT1; Potency, µM (doses to about 76.8 µM), for inactives: at the highest dose activity, negative = inhibition, hits mostly inhibitors; further: potency means the concentration at half of the fitted maximal effect; on the % scale 0 is the no-effect control and ±100 the full control effect; nearly all actives have a fitted effect of over 50% in size
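Luminescence from Kinase-Glo Plus, added after a 45-minute room-temperature reaction, served as the end-point read-out. The enzyme and substrate were preincubated with compound before ADP (130 uM final) initiated turnover. Concentration-effect curves came from normalized qHTS data.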
LmPK inhibitor – qHTS Assay for Inhibitors of Leishmania Mexicana Pyruvate Kinase (LmPK); Q27686; purified LmPK, Kinase-Glo ATP luminescence, 1 h; Potency, µM (top dose mostly 57.5 µM), inactives show top-dose activity change, negative = inhibition, hits mostly inhibitors; 290,000 tested, 0.37% active; AID 1721, 2009; further: potency means the concentration at half of the fitted maximal effect; on the % scale 0 is the no-effect control and ±100 the full control effect
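qHTS format; LmPK 0.1 nM; substrates PEP 0.5 mM and ADP 0.1 mM. One-hour room-temperature incubation, then coupled luciferase luminescence; 0.5 nM enzyme wells mark activation.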
Cycloheximide cs – Cycloheximide Counterscreen for Small Molecule Inhibitors of Shiga Toxin; cell reporter, cycloheximide protein synthesis inhibition counterscreen; max response, %; 300,000 tested, 12% active; AID 2314, 2010; in the data active means max response mostly above about 13%, no sharp cut-off; inactive means mostly below about 14%; further: read at 38.3 µM for the half of the compounds with a filed dose; 0% is about no effect
FBPA Giardia inh – qHTS Assay for Inhibitors of Fructose-1,6-bisphosphate Aldolase from Giardia Lamblia; purified Giardia FBPA; Potency, µM (doses to about 59.6 µM), without a hit: at the highest dose activity, negative = inhibition, hits mostly inhibitors; 290,000 tested, 0.71% active; AID 2451, 2010; further: potency means the concentration at half of the fitted maximal effect; on the % scale 0 is the no-effect control and ±100 the full control effect; nearly all actives have a fitted effect of over 55% in size
Target sequence (A8B2U2 whole entry, looked up): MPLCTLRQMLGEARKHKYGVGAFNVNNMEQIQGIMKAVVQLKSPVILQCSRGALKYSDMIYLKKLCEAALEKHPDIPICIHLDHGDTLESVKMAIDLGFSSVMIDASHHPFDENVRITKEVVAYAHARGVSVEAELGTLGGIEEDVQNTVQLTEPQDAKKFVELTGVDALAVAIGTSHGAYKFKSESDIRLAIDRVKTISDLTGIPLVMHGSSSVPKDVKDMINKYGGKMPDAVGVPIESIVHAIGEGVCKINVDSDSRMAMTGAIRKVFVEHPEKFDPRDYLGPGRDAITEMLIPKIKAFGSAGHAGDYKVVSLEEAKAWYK
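Giardia FBPA (40 nM reagent) was preincubated 10 min at RT with compound (up to 57.5 uM final), then substrate plus GAPDH/TPI/NAD/arsenate coupling system with diaphorase/resazurin was added; resorufin fluorescence (525/598 nm) was read after 20 min.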
Sm TGR inh – qHTS Assay for the Inhibitors of Schistosoma Mansoni Peroxiredoxins. Schistosoma mansoni thioredoxin glutathione reductase (TGR), Q962Y6. purified TGR, DTNB reduction, TNB absorbance 405 nm. Potency, µM (highest dose often 114 µM), without a hit: at the top dose activity change, negative = inhibition, actives largely listed as inhibitors. 360,000 tested, 3% active. AID 485364, 2010; further: potency means the concentration at half of the fitted maximal effect; on the % scale 0 is the no-effect control and ±100 the full control effect; nearly all actives have a fitted effect of over 60% in size
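Kinetic colorimetric format: TGR-catalysed, NADPH-driven DTNB reduction monitored via TNB absorbance. Enzyme dispensed at 20 nM; compound exposure 15 min at room temperature before reaction start.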
Numbers without * were called inactive; ? = inconclusive; nt = no result given; [ ] = remark or other dose. Unless noted, the call rests on the fitted dose curve; in most records, active means well fitted curve in the direction sought with a large enough effect; inconclusive means small, poorly fitted or top-dose-only effect, or another doubt; inactive means no such curve, though single readings can be large; an effect the other way counts as inactive or inconclusive.

SMILES | Shiga toxin inh | TbPYK inhibitor | LmPK inhibitor | Cycloheximide cs | FBPA Giardia inh | Sm TGR inh
CN(C(=O)c1nn(C)c2c1CSc1ccccc1-2)c1ccccc1Cl | 33.2* | -3.8% | -10.0% | 25.1* | nt | -1.6%
COc1cc2c(cc1OC)C(c1ccc(-c3ccc(Cl)c(Cl)c3)o1)=NCC2 | -9.2 | -28.1% | 12.6µM* | 1.2 | -20.9% | ?
Cc1cc([N+](=O)[O-])nn1CC(=O)Nc1cnc2ccccc2c1 | 19.7 | 2.3% | 0.6% | -1.9 | 0.8% | -1.1%
CCS(=O)(=O)c1ncc(N(Cc2ccco2)Cc2sccc2C)c(C(=O)Nc2ccc(C)cc2C)n1 | nt | 0.9% | nt | nt | nt | 1.6%
Cn1cnc([N+](=O)[O-])c1Oc1cccc2ccccc12 | 2.7 | 4.4% | -0.2% | -2.1 | -9.1% | 25.1µM*
O=C(OCC(=O)N1CCCC1)c1cccs1 | 72.0* | -1.3% | -9.5% | 42.2* | 2.5% | 0.0%
COc1ccc(CNc2ccc3c(c2)ncn3-c2ccccc2OC)cc1 | 45.2 | -26.5% | -0.4% | -1.1 | -3.4% | 6.4%
O=C(OCC(=O)N1CCCC1=O)C1CCN(S(=O)(=O)c2ccc(Cl)c(C(F)(F)F)c2)CC1 | nt | -2.4% | nt | nt | nt | 2.1%
O=S(=O)(c1ccc2c(c1)OCO2)N1CCN(c2nnnn2-c2ccccc2)CC1 | 13.3 | -5.3% | 0.6% | 35.9* | 16.4% | 4.9%
O=C(/C(C=Nc1cccc(C(F)(F)F)c1)=C(/O)c1ccco1)C(F)(F)F | 126.5* | -6.3% | 2.8% | 92.9* | -0.9% | 4.1%
COc1ccc(N=C2SCC(=O)N2c2ccc(OC)cc2)cc1 | -9.1 | -3.0% | 4.0% | 9.7 | 2.9% | 0.0%
CCc1cc2c(SCC(=O)c3cccs3)ncnc2s1 | -14.9 | -3.4% | 2.2% | 15.9* | 5.4% | 7.0%
CSCC[C@H](NC(=O)[C@H](CC(C)C)NC(=O)CCNC(=O)[C@@H](NC(=O)[C@H](Cc1ccccc1)NC(=O)[C@H](CO)NC(=O)[C@@H](N)CC(=O)O)C(C)C)C(N)=O | 0.3 | nt | nt | -6.1 | 0.0% | nt
CN1CCCN(S(=O)(=O)c2cccc(C#N)c2)CC1 | -4.3 | 3.9% | 3.8% | 5.5 | -18.0% | 9.5%
COc1ccc2[nH]cc(CCNc3ncnc4ccc(-c5ccccc5OC)cc34)c2c1 | nt | nt | nt | nt | -9.4% | nt
Cc1ccc(/C=N/N2CCOCC2)s1 | 68.2* | -2.7% | -9.9% | 46.4* | -3.0% | -0.4%
O=C(C1CC1)N1CCc2cc(S(=O)(=O)NCc3ccccc3)ccc21 | 5.9 | -2.1% | 0.8% | 13.6* | nt | 5.5%
COC(=O)NC(NC(=S)Nc1ccc([N+](=O)[O-])cc1)C(Cl)(Cl)Cl (configuration not stated) | -5.0 | -10.8% | 3.6% | -3.2 | -7.7% | 20µM*
Fc1cccc(/C=C2\CCCC3=C2NC(=S)NC3c2cccc(F)c2)c1 (configuration not stated) | 1.3 | ? | 2.5% | 10.9 | -0.9% | 20µM*
CCn1c(=O)c2sccc2n2c(CCC(=O)NCc3ccc(Cl)cc3)nnc12 | nt | -8.4% | nt | nt | nt | 21.9%
c1ccc(-c2ncc3ccccn23)cc1 | 59.5 | -2.9% | 6.4% | 15.4* | ? | 39.8µM*
Cc1ccc(Nc2nc(N)nc(CCl)n2)c(C)c1 | 105.9* | -3.5% | 4.0% | 78.5* | 1.9% | 31.6µM*
Cc1ccc(C)c(NC(=O)C(=O)NCC(c2cccnc2)N2CCN(c3ccc(F)cc3)CC2)c1 (configuration not stated) | nt | 1.7% | nt | nt | nt | -14.7%
CC1(C)CC(NC(=O)c2ccc(-c3ccc([N+](=O)[O-])cc3)o2)CC(C)(C)N1 | 24.3 | -5.2% | 2.8% | 0.5 | nt | 39.8µM*
CCCN1CCC(=O)N([C@H](CSc2ccc(C)cc2)Cc2ccccc2)CC1 | -5.7 | 1.7% | 3.6% | -4.1 | 3.4% | ?
O=C(O)C1=C(C(=O)Nc2ccc(F)c(Cl)c2)CCCC1 | -6.0 | 2.5% | 1.5% | 7.2 | -1.7% | -21.4%
Cc1ccc(OCC(=O)N/N=C/C=C/c2ccco2)cc1C | -10.5 | 7.0% | -2.1% | 2.1 | -21.0% | 50.1µM*
O=c1ccc2cc(S(=O)(=O)NCc3ccc(Cl)cc3)ccc2[nH]1 | nt | -4.4% | nt | nt | nt | 21.5%
c1ccc(CCCc2nc(-c3ccccn3)no2)cc1 | 62.2* | 0.0% | -2.8% | 45.8* | 3.9% | -3.1%
O=C(CNC(=O)c1ccccn1)N=Nc1c(O)[nH]c2ccccc12 | 47.1* | -0.6% | 4.3% | 22.2 | 9.5% | 11.6%
